Results reported in PubChem BioAssay (EPA / NIEHS).
Records with an inconclusive call do not appear. Calls of active or inactive are those of the source. How the source made its calls, unless noted: active means hit-call score of the fitted dose curve at least 0.9, where 1 is the maximum; inactive means score below 0.9.

What was measured:
[1] = read-out: NAD(P)H dehydrogenase [quinone] 1 (NQO1), NQO1 (gene 1728); assay: LTEA_HepaRG_NQO1: Life Technologies and Expression Analysis (LTEA) Assay for NAD(P)H dehydrogenase [quinone] 1 (NQO1) using HepaRG (AID 2283526); conditions: mRNA level, 48 h; actives raise or lower the signal
Summary of the method: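 Human HepaRG hepatic cells received chemicals for 48 h in serum-free induction medium with 0.5% DMSO, up to 100 uM. Expression was assessed by TaqMan qRT-PCR against housekeeping controls and fitted bidirectionally against DMSO.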

[2] = read-out: Nuclear factor erythroid 2-related factor 2 (Homo sapiens) (UniProt Q16236); assay: LTEA_HepaRG_NFE2L2: Life Technologies and Expression Analysis (LTEA) Assay for Nuclear factor erythroid 2-related factor 2 (NFE2L2) Transcription Factor using HepaRG (AID 2283527); conditions: mRNA level, 48 h; actives raise or lower the signal;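 further: TaqMan qRT-PCR transcript level normalised to ACTB GAPDH and POLR2A housekeeping genes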
Summary of the method: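 Transcript level of NFE2L2 is the read-out, measured by microfluidic TaqMan qRT-PCR and normalized to three housekeeping genes. Human HepaRG cultures received test chemical for 48 h at up to 100 uM in half-log steps. Gain or loss of signal is fitted relative to 0.5% DMSO.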

[3] = read-out: succinate dehydrogenase complex iron sulfur subunit B (SDHB), SDHB (gene 6390); assay: LTEA_HepaRG_SDHB: Life Technologies and Expression Analysis (LTEA) Assay for succinate dehydrogenase complex iron sulfur subunit B (SDHB) using HepaRG (AID 2283528); conditions: mRNA level, 48 h; actives raise or lower the signal
Summary of the method: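 Readout is SDHB transcript level by qRT-PCR, normalised to three housekeeping genes and fitted bidirectionally against 0.5% DMSO vehicle. Human HepaRG cells were treated for 48 h at up to 100 uM.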

[4] = read-out: Signal transducer and activator of transcription 3 (Homo sapiens) (UniProt P40763); assay: LTEA_HepaRG_STAT3: Life Technologies and Expression Analysis (LTEA) Assay for Signal transducer and activator of transcription (STAT3) using HepaRG (AID 2283529); conditions: mRNA level, 48 h; actives raise or lower the signal
Summary of the method: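 Read-out is STAT3 mRNA level by qRT-PCR, normalized to three housekeeping genes, in human HepaRG liver cells treated for 48 h. Concentrations ran from 100 uM downward in half-log steps; curves were fitted for gain or loss relative to 0.5% DMSO.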

[5] = read-out: solute carrier (SLCO1B1), SLCO1B1 (gene 10599); assay: LTEA_HepaRG_SLCO1B1: Life Technologies and Expression Analysis (LTEA) Assay for solute carrier (SLCO1B1) using HepaRG (AID 2283530); conditions: mRNA level, 48 h; actives raise or lower the signal
Summary of the method: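 SLCO1B1 transcript levels were quantified by TaqMan qRT-PCR using three housekeeping genes for normalization. This followed 48 h chemical exposure (100 uM top, half-log, 8 points, 0.5% DMSO) of HepaRG liver cells, with gain or loss fitted relative to DMSO.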

[6] = read-out: sulfotransferase 2A1 (SULT2A1), SULT2A1 (gene 6822); assay: LTEA_HepaRG_SULT2A1: Life Technologies and Expression Analysis (LTEA) Assay for sulfotransferase 2A1 (SULT2A1) using HepaRG (AID 2283531); conditions: mRNA level, 48 h; actives raise or lower the signal
Summary of the method: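 Expression change of SULT2A1, by qRT-PCR with three housekeeping-gene normalization, was scored bidirectionally versus DMSO. Cells: differentiated HepaRG, dosed in duplicate for 48 h across 8 points, highest 100 µM, half-log dilution, 0.5% DMSO.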

[7] = read-out: Transforming Growth Factor (TGFA), TGFA (gene 7039); assay: LTEA_HepaRG_TGFA: Life Technologies and Expression Analysis (LTEA) Assay for Transforming Growth Factor (TGFA) using HepaRG (AID 2283532); conditions: mRNA level, 48 h; actives raise or lower the signal
Summary of the method: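 HepaRG (human liver line), 48 h exposure, 8 conc. half-log down from 100 uM, 0.5% DMSO vehicle, duplicates; serum-free induction medium. TGFA mRNA by TaqMan qRT-PCR, ACTB/GAPDH/POLR2A normalization; gain/loss fit vs DMSO.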

[8] = read-out: Transforming Growth Factor (TGFB1), TGFB1 (gene 7040); assay: LTEA_HepaRG_TGFB1: Life Technologies and Expression Analysis (LTEA) Assay for Transforming Growth Factor (TGFB1) Transporter using HepaRG (AID 2283533); conditions: mRNA level, 48 h; actives raise or lower the signal
Summary of the method: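 TGFB1 transcript measured by qRT-PCR with normalisation to three housekeeping genes (ACTB, GAPDH, POLR2A); human HepaRG line treated in duplicate for 48 hr with an 8-point series topping at 100 uM, 0.5% DMSO vehicle, bidirectionally fitted.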

TIMP1, TIMP1 (gene 7076) = assay: LTEA_HepaRG_TIMP1: Life Technologies and Expression Analysis (LTEA) Assay for TIMP1 using HepaRG (AID 2283534); conditions: mRNA level, 48 h; actives raise or lower the signal
Summary of the method: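 Bidirectional change in TIMP1 transcript versus 0.5% DMSO, measured by TaqMan qRT-PCR with three housekeeping genes for normalization. HepaRG human liver cells dosed 48 h in duplicate, top concentration 100 uM with half-log dilutions.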

[9] = read-out: Thyroid Hormone Responsive (THRSP), THRSP (gene 7069); assay: LTEA_HepaRG_THRSP: Life Technologies and Expression Analysis (LTEA) Assay for Thyroid Hormone Responsive (THRSP) using HepaRG (AID 2283536); conditions: mRNA level, 48 h; actives raise or lower the signal
Summary of the method: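 mRNA induction or loss relative to 0.5% DMSO vehicle was fitted bidirectionally across an eight-point curve whose highest exposure was 100 uM. Human HepaRG liver cells received chemicals in duplicate over 48 h before RNA extraction.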

[10] = read-out: Cellular tumor antigen p53 (Homo sapiens) (UniProt P04637); assay: LTEA_HepaRG_TP53: Life Technologies and Expression Analysis (LTEA) Assay for Tumor Protein P53 (TP53) using HepaRG (AID 2283537); conditions: mRNA level, 48 h; actives raise or lower the signal
Summary of the method: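 Read-out is TP53 transcript level by microfluidic qRT-PCR, normalised to three housekeeping genes and fitted bidirectionally against DMSO. Human HepaRG cells received compounds for 48 h, highest concentration 100 uM.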

[11] = read-out: UDP glucuronosyltransferase (UGT1A6), UGT1A6 (gene 54578); assay: LTEA_HepaRG_UGT1A6: Life Technologies and Expression Analysis (LTEA) Assay for UDP glucuronosyltransferase (UGT1A6) using HepaRG (AID 2283539); conditions: mRNA level, 48 h; actives raise or lower the signal
Summary of the method: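 Expression was quantified by TaqMan qRT-PCR on Fluidigm arrays with ACTB/GAPDH/POLR2A normalization and bidirectional fitting against 0.5% DMSO. HepaRG cells (~100,000/well) were treated in duplicate for 48 h at eight half-log concentrations up to 100 uM in serum-free induction medium.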

[12] = read-out: X-box binding protein 1 (XBP1), XBP1 (gene 7494); assay: LTEA_HepaRG_XBP1: Life Technologies and Expression Analysis (LTEA) Assay for X-box binding protein 1 (XBP1) using HepaRG (AID 2283540); conditions: mRNA level, 48 h; actives raise or lower the signal
Summary of the method: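 XBP1 transcript by qRT-PCR (housekeeping-normalized: ACTB, GAPDH, POLR2A) after 48 h chemical treatment of HepaRG cells, 8-point half-log series topping at 100 uM, vehicle 0.5% DMSO. Gain and loss of signal fitted relative to DMSO.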

[13] = LTEA_HepaRG_LDH_cytotoxicity: Cytotoxicity Assessment in the Life Technologies and Expression Analysis (LTEA) Assay (AID 2283563; active means hit-call score of the fitted dose curve at least 0.9, where 1 is the maximum;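 on AC50: LDH activity released into spent culture medium as a marker of cell death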)
Summary of the method: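 LDH release into culture medium read after 48 h chemical treatment of HepaRG cells. Duplicate wells, eight-point half-log series topping at 100 uM, 0.5% DMSO vehicle and baseline.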

[14] = ATG_XTT_Cytotoxicity: Cytotoxicity Assessment in the Attagene TRANS-FACTORIAL HepG2 Assay (AID 2283584; active means hit-call score of the fitted dose curve at least 0.9, where 1 is the maximum)
Summary of the method: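 Viability endpoint from XTT after 24 h chemical exposure of reporter-transfected human HepG2 liver cells; signal loss fitted relative to DMSO negative control.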

[15] = TOX21_p53_BLA_p2_viability: Viability Assessment in the Tox21 HCT-116 p53 Agonism Beta-lactamase Assay, Phase 2 (AID 2283591; active means hit-call score of the fitted dose curve at least 0.9, where 1 is the maximum;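 further: compound exposure lasted 16 h at 37 °C; actives lower the ATP signal meaning cytotoxicity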)
Summary of the method: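 Cytotoxicity readout: CellTiter-Glo ATP luminescence, 30 min at room temperature, after the beta-lactamase read. Cells were HCT116 exposed 16 h at 37C to compounds pin-transferred at 217-fold dilution from DMSO stocks.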

[16] = target: Cellular tumor antigen p53 (Homo sapiens) (UniProt P04637); assay: TOX21_p53_BLA_p2_ratio: Tox21 HCT-116 p53 Agonism Beta-lactamase Assay, Ratio, Phase 2 (AID 2283592; active means hit-call score of the fitted dose curve at least 0.9, where 1 is the maximum)
Summary of the method: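 Gain-of-signal p53 agonism was scored from the beta-lactamase FRET ratio (460/530 nm, 405 nm excitation) in HCT116 cells treated 16 h at 37C, 5% CO2, with DMSO serving as negative control and baseline.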

[17] = read-out: Tumor necrosis factor receptor 1 (TNFRSF1A), TNFRSF1A (gene 7132); assay: LTEA_HepaRG_TNFRSF1A: Life Technologies and Expression Analysis (LTEA) Assay for Tumor necrosis factor receptor 1 (TNFRSF1A) using HepaRG (AID 2283535); conditions: mRNA level, 48 h; actives raise or lower the signal
Summary of the method: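 mRNA measured by qRT-PCR (TaqMan, Fluidigm arrays) against ACTB/GAPDH/POLR2A housekeepers after 48 h chemical exposure of HepaRG cells. Top concentration 100 uM, half-log 8-point series, duplicates; vehicle 0.5% DMSO, both fit directions.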

[18] = TOX21_p53_BLA_p3_viability: Viability Assessment in the Tox21 HCT-116 p53 Agonism Beta-lactamase Assay, Phase 3 (AID 2283593; active means hit-call score of the fitted dose curve at least 0.9, where 1 is the maximum;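 further: cells exposed to compound for 16 h before reading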)
Summary of the method: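 Cellular ATP was quantified by CellTiter-Glo luminescence, read after 30 min at room temperature. Beforehand, HCT116 cells (4000/well) received compound 5 h post-seeding, 217-fold diluted from DMSO, then incubated 16 h at 37C.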

Chain of Nuclear factor erythroid 2-related factor 2 (Homo sapiens) (Q16236 whole entry, looked up): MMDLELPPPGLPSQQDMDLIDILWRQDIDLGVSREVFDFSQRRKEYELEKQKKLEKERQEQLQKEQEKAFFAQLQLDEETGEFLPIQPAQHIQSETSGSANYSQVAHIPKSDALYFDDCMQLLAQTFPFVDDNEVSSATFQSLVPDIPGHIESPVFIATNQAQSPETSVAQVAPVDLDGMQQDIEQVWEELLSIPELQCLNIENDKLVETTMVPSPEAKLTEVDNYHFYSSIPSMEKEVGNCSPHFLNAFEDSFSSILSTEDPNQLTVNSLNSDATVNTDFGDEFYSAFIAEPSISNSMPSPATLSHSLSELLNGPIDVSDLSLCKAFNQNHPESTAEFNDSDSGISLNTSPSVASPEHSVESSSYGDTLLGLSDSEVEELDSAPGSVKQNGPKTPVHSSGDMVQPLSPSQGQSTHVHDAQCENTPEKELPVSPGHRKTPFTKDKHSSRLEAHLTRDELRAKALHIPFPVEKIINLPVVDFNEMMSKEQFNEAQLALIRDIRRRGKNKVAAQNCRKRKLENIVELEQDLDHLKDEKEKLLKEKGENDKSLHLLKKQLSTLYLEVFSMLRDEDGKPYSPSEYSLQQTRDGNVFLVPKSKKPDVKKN
Chain of Signal transducer and activator of transcription 3 (Homo sapiens) (P40763 whole entry, looked up): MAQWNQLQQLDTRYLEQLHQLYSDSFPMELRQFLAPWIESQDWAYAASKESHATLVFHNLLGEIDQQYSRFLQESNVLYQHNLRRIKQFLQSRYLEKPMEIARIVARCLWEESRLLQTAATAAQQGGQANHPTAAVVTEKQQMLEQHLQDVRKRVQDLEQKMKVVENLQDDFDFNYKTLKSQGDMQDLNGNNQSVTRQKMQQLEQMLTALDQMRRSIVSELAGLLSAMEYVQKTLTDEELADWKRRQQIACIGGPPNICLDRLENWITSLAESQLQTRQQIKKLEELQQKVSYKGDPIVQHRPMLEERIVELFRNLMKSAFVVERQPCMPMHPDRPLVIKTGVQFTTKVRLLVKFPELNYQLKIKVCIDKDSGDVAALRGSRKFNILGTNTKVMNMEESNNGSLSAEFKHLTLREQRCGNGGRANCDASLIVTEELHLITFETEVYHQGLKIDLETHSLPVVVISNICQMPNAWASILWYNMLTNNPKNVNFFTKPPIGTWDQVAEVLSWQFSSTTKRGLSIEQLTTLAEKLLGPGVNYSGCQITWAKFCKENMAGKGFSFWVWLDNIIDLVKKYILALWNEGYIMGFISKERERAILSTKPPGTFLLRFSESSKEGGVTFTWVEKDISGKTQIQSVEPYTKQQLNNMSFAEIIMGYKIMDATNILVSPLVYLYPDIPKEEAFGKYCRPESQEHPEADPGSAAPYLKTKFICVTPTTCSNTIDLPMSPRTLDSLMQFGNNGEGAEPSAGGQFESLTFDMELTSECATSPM
Chain of Cellular tumor antigen p53 (Homo sapiens) (P04637 whole entry, looked up): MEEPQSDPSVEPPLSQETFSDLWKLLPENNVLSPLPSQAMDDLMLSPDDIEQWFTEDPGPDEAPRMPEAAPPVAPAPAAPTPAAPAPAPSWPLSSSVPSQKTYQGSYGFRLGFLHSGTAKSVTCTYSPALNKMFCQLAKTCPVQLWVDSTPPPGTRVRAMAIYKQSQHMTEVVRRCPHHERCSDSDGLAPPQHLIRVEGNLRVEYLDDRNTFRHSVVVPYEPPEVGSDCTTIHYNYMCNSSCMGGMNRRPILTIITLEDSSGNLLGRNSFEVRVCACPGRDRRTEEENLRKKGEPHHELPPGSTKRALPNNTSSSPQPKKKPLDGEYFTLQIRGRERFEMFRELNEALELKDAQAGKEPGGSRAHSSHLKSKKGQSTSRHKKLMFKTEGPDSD

In the case of `C=CC1(C)OC(=O)N(c2cc(Cl)cc(Cl)c2)C1=O` (stereo not given), the outcome [1] is reported as “inactive”, the outcome [2] is reported as “inactive” and the outcome [3] is reported as “inactive”. The outcome [4] was “inactive”, the outcome [5] was “inactive” and the AC50 [6] was 28 µM (active). For the same compound, the outcome [7] was “inactive”, the outcome [8] was “inactive” and the outcome (TIMP1, TIMP1 (gene 7076)) was “inactive”. The outcome [9] was “inactive”, the outcome [10] was “inactive” and the outcome [11] was “inactive”. For the same compound, the outcome [12] was “inactive”, the outcome [13] was “inactive” and the outcome [14] was “inactive”. For the same compound, the outcome [15] was “inactive” and the outcome [16] was “inactive”.
With `CCCCC(CC)COC(=O)c1ccccc1C(=O)OCC(CC)CCCC` (stereo not given) the outcome [1] was “inactive”, the outcome [2] was “inactive” and the outcome [3] was “inactive”. The outcome [4] was “inactive”, the outcome [5] was “inactive” and the outcome [6] was “inactive”. For the same compound, the outcome [7] was “inactive”, the outcome [8] was “inactive” and the outcome (TIMP1, TIMP1 (gene 7076)) was “inactive”. For the same compound, the outcome [17] was “inactive”, the outcome [9] was “inactive” and the outcome [10] was “inactive”. The outcome [11] was “inactive”, the outcome [12] was “inactive” and the outcome [13] was “inactive”. The outcome [14] was “inactive”, the outcome [15] was “inactive” and the outcome [16] was “inactive”. For the same compound, the outcome [18] was “inactive”.
In the case of `CC(C)Oc1cc(-n2nc(C(C)(C)C)oc2=O)c(Cl)cc1Cl`, the outcome [1] is reported as “inactive”, the outcome [2] is reported as “inactive” and the outcome [3] is reported as “inactive”. The outcome [4] was “inactive”, the outcome [5] was “inactive” and the AC50 [6] was 80.9 µM (active). For the same compound, the outcome [7] was “inactive”, the outcome [8] was “inactive” and the outcome (TIMP1, TIMP1 (gene 7076)) was “inactive”. The outcome [17] was “inactive”, the AC50 [9] was 11.8 µM (active) and the AC50 [10] was 86.3 µM (active). For the same compound, the AC50 [11] was 76.5 µM (active), the outcome [12] was “inactive” and the AC50 [13] was 84.6 µM (active). For the same compound, the outcome [14] was “inactive”, the outcome [15] was “inactive” and the outcome [16] was “inactive”. For the same compound, the outcome [18] was “inactive”.
